Measurements published in the supplement of paper PMC6555819.

test system: VDR:RXRa (NR concentration 270 nM, RXRa partner concentration 90 nM); assay: PBM binding z-score (relative to random genomic background probes); higher = stronger binding; sequences stand for … in GC…GCGATTGACAGCGTAGAATGAAGG
Protocol: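 Protein-binding microarray (Agilent 4x180K custom design, double-stranded 60-nt probes: 5' GC cap, 34-nt variable region, 24-nt constant primer region; full probe sequence given). Purified or IVT nuclear receptor:RXRα heterodimers (3:1 NR:RXRα, mostly 270:90 nM) or homodimers were incubated for 1 h in PBS with 2% milk and no ligand, then detected with Alexa488 antibodies. Fluorescence from o1-orientation probes (~5 replicates averaged) was converted to z-scores against 500 random hg19 background probes. Variable regions are seed direct-repeat (DR0–DR5) sites, all their single-nucleotide variants and half-site ablations.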

Sequence	PBM binding z-score
CGTCAGAGTTCAACTAAGGTAACGTAAAGCACGC	5.28
GCTGCTAGGTCAACTCATGGTCAGCTAAAGCTCG	1.71
TTACCAAGGTGAAGGTCTTTGATCCCTCTGTAGA	-0.00925
TCATATAGGTAATACAGGTGGAAGTCGGCATCTA	1.14
AGAATGAGGTTATTAAGATCAGAGAATTGCGGTC	2.56
CCTCGGAGGACAGAAGGTCAGAGCAGTCCGCTTT	1.82
ATCTCTAGGTAACAGGTTCAGTGAAAGAGAGGAC	1.95
TCAGACAGGTGACGGTAACTCAGGTACGCAGTCG	0.324
CCAGACAGGTGTGAAGGTAACTCAGCCTCGATTA	-0.322
CCTAGCAGGCCAACCTGGGTCACTCAAGGCTTGA	1.15
CGTCCAAGGTGAAAGGTCAGTGAAGAGATGACGG	3.69
TAGCCGAGGTCAGATCGGGCCAGTATACGCTATA	4.26
CCGACTGGGGCAAAGCTTACCATACTCAGTACGA	-0.585
TCGGGTAGGTTAGGGGCATTCAGAATGGCGTCGA	1.57
AATACAGGGTCATCGTAGTCCAGAGTACGCACAG	5.65
TGTCAAAGTTCAAAGGTAACGGAAGTATCCACAC	5.14
GATACAGGGTCAGCTAGTGGCCAGAGTATGGAAA	2.34
CAAACTAGATCACGAAAGGTCAAAGTCGAATGAC	4.79
TCTTGTAGATCTATAGAGGTTAAGAAAGTGCGCT	1.65
GCAGACAGGTGAAACGCAGGTAAGTCAGGGTGGC	-0.562

Sequence	PBM binding z-score
ACTAGCAGGCCATGGGTCACTCAAGATTAGTCCG	0.6
GCTCGGTGGACAAGGTCAGAGCTTTGTCCGTAGA	1.48
CGAACGAGGGCATGAGATGATAGCAAATGCCGAT	0.478
ACTAGCAGGCCAAGGGTCGCTCAAGATTAGTCCG	0.00609
CGAATTAGGTCAAGGACAGTGAATCTCCGCACGC	1.61
GCAGACAGGTGAAAAGCAGGTAACTCAGGGTGGC	-0.329
CCTACTAGGTCAATGGTCAGCTAAAGCAGCTCGC	1.45
CCAGACAGGTGAACGGTAACTCAGTCTGGTACGC	-0.205
TGAATGAGGCTATAAGATCAGGGAACGTTGCAAA	-0.38
TCTTGTAGATCAAACAGGTTAAGAAAGCCTGAGT	0.979
GCTCCGAGGACAAGGTCAGAGCTTTGTCCGTAGA	1.43
TCTAGCAGGCCAGAGGGTCACTCGAGAGGTACGG	1.39
CTTCAAAGTTCAACTAAGGTAACGTAAAGCACGC	4.63
TCTAGTTGGACACGGAGGTCACACACGACGGGTA	3.76
TATACATGGTCAAAGGCCAGAGTACGAATGTCGA	0.445
TCATATAGGTAAAAGGGGAAAGTCGGTGTGGTAA	0.861
CCTGCTAGGTCATGGTCAGCTTATCTACAGTATG	1.54
ATGTGTAGGTTATCGGGTCATTCAGTTTGCGCAT	5.25
ATATGTAGGCTAGCTGGGGTCATTCAGACTAGGC	4.77
CGAACTAGGGCATGAGTTGATAGCAAATGCCGAT	0.0428
